HPGD block: blocks human HPGD enzyme activity; Potency, µM, without a hit: at the top dose activity change, negative = inhibition, most hits filed as inhibitors; 150,000 compounds, 4.3% hits; P15428; AID 894; purified HPGD, NADH fluorescence kinetic, PGE2 substrate; also: potency is read from the fitted curve at half-maximal effect
Target sequence (P15428 whole entry, looked up): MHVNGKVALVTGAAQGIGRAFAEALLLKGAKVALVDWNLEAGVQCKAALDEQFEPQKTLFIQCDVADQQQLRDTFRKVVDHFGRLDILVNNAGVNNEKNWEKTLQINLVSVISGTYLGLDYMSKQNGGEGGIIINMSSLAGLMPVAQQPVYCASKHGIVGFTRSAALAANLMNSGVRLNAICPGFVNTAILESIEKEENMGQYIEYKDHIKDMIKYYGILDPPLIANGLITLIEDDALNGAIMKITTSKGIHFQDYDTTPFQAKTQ
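NADH formation kinetics: reaction with 30 uM PGE2 and 1 mM NAD+ (final), 20 nM enzyme, Tris-HCl pH 8 with Tween 20, after 15 min compound preincubation at room temperature. Fluorescence change, last versus first of five reads.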
ALDH1A1 inh: blocks purified human ALDH1A1 activity; Purified ALDH1A1, NADH fluorescence, propionaldehyde substrate; Potency, µM (series often up to 75.3 µM), for inactives: at the highest dose activity, negative = inhibition, actives largely listed as inhibitors; 220,000 compounds, 7.3% hits; AID 1030;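 also: potency is read from the fitted curve at half-maximal effect; plate controls were no enzyme wells and a reference inhibitor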
PNC assembly inh: perinucleolar compartment assembly inhibition; activity change (PNC), negative = inhibition, % at 10 µM; PC3M PTB-GFP, PNC prevalence imaging, 16 h; hits give low values; 140,000 compounds, 3.1% hits; AID 2417;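 active = readout at or below -70, meaning at least 70% loss of cells showing the perinucleolar compartment, a nuclear body marking cancer cells; inconclusive = readout between -30 and a set limit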;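 also: plate controls were DMSO wells for no effect and camptothecin positive control wells for full effect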
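Compounds are pinned in duplicate onto adhered PC3M cells stably expressing GFP-tagged PTB and incubated 16 h at 37 C. Cells are then fixed, nuclei stained with Hoechst, and PNC-positive cells counted.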
* = called active by the depositor; ? = inconclusive; · = no result shown; [ ] = remark or other dose. The list is not random: actives were taken first. Their share in the collection is about 11%. Unless noted, calls follow the shape of the dose curve; as a rule, active = well fitted inhibition curve with a large enough effect (not every such curve was filed as active); inconclusive = small, poorly fitted or top-dose-only effect, or another doubt; inactive = no such curve, though single readings can be large or run the other way. Unless noted, % is scaled to controls: 0 for no effect and ±100 for the full control effect.

SMILES | HPGD block | ALDH1A1 inh | PNC assembly inh
Cc1cccc(Nc2nc(-c3ccc4c(c3)OCCO4)cs2)c1 | -7.7% | 20µM* | 21.8
CCOC(=O)c1sc(SC)c2c1CCCC2=O | · | -8.2% | ·
O=C(NCCN1CCc2ccccc2C1)C1CC(=O)N(C2CCCC2)C1 (stereo unspecified) | ? | 35.5µM* | 0.2
CCOC(=O)OCC1OC(c2ccc(C(C)=O)cc2)C=CC1Oc1ccc(-c2ccccc2)cc1 (stereo unspecified) | · | 20.5%[13.5 µM] | ·
CC(=O)N(C)c1ccc(NS(=O)(=O)c2cc(Cl)ccc2Cl)cc1 | · | 15.4% | ·
COCCCNS(=O)(=O)c1ccc(SC)cc1 | -7.8% | ? | 39.8
Cc1ccc(C(=O)NCC(=O)O)o1 | · | 2.5% | ·
Cc1noc(NS(=O)(=O)c2ccc(NC(=O)CSc3ncccn3)cc2)c1C | -6.4% | 20µM* | ?
O=C(Cn1ncc(Cl)c(Cl)c1=O)NCC1CCCCC1 | -8.2% | 22.4µM* | ?
CNCc1ccccc1Sc1ccc(O)c(O)c1 | 17.8µM* | 0.562µM* | 4.9
CC(=O)Nc1ccc(C2=NN(CC#N)C(=O)SC2)cc1 | -5.0% | 0.4% | 13.4
CCOC(=O)CSC1=C(C#N)C(c2sccc2C)C(C(C)=O)=C(C)N1 (stereo unspecified) | -14.5% | 22.4µM* | 67.4
CC(C)(C)C1=CC(=O)C(=O)C(C(C)(C)C)=C1 | 3.98µM* | 2.82µM* | -5.0
Cc1ccccc1NS(=O)(=O)c1cc(C(=O)N2CCc3ccccc3C2)ccc1C | -11.4% | -0.3% | ?
O=C(/C=C/c1ccco1)NCC(=O)N/N=C/c1ccc(Cl)cc1 | · | 1.4% | ·
O=C(O)c1ccc(NC(=S)NC2CCCCC2)cc1 | -12.3% | -8.0% | 14.8
COc1ccc(C(=O)N(C)C2CCN(C)CC2)cc1S(=O)(=O)Nc1cc(Cl)ccc1Cl | · | 12.8% | ·
Cn1c(SCC(=O)NNC(=O)Cc2ccccc2)nnc1-c1ccccc1 | -14.6% | 3.3% | 20.6
O=C(NC(=S)Nc1cccc(CO)c1)c1ccc(-c2ccccc2)cc1 | -10.7% | 12.6µM* | ?
CC(=O)C1=C(C)Nc2ncnn2C1c1ccccc1Cl (stereo unspecified) | · | 25.1µM* | -23.2
CCCOC(=O)c1ccc(NC(=O)CSC2=Nc3ccccc3C3CC=NN23)cc1 (stereo unspecified) | ? | 31.6µM* | 0.9
CC(C)C[C@@H](CC(=O)N[C@@H](CCC(=O)O)CC(=O)O)NC(=O)[C@@H]1CCCC[C@H]1NC(=O)C[C@H](CCCN)NC(=O)C[C@H](Cc1ccccc1)NC(=O)[C@@H]1CCCC[C@H]1N | -8.0% | 5.4% | ·
Cc1ncc(CN2CCC(CO)(Cc3ccccc3)CC2)s1 | · | 4.3% | ·
Cc1cc(C)nc(SCC(=O)N/N=C/c2cccn2-c2cccc(C(F)(F)F)c2)n1 | -7.7% | -0.5% | -108.4*
O=C1OCCC1Sc1nnnn1-c1ccc(Cl)cc1 (stereo unspecified) | · | 0.8% | ·
SMILES | HPGD block | ALDH1A1 inh | PNC assembly inh
Cc1nc(N)ncc1Sc1ccccc1 | · | -5.7% | ·
Cc1ccc(-n2nnc3c(=O)n(CC(=O)OCc4ccccc4)cnc32)cc1 | -18.5% | -6.5% | -12.7
CC(C)C[C@@H](CC(=O)N[C@H](CC(=O)N[C@@H]1CCNC[C@H]1C(=O)N[C@H](CC(=O)N[C@@H](CCC(=O)O)CC(=O)O)Cc1c[nH]c2ccccc12)C(C)C)NC(=O)[C@@H]1CCCC[C@H]1N | -2.2% | -10.9% | ·
O=C(c1cccc(F)c1)N1CCC2(CCN(Cc3ccncc3)CC2)CC1 | -3.1% | -4.1% | ·
O=C(C1CCCCC1)N1CCC(n2nnc3ccccc32)CC1 | -4.4% | 14.1µM* | -26.9
CN1CCc2c(n(CC(O)CN(CCO)CCO)c3ccccc23)C1=O (stereo unspecified) | · | 0.3% | ·
CC(C)OC(=O)[C@@H]1CC[C@H](C)[C@@H](CCCC=O)O1 | -9.1% | 1.4% | ·
N#Cc1cccc(NC(=O)N2CC3(CCN(C(=O)c4cnccn4)CC3)C2)c1 | -22.3% | -6.1% | ·
CCn1c(=O)c2cc(C(=O)N(C)c3ccccc3F)sc2c2ccccc21 | · | 25.1µM* | ·
CCOc1ccc(NC(=O)C(C)Oc2ccccc2C(=O)Nc2cccc(Cl)c2Cl)cc1 (stereo unspecified) | -0.1% | -4.0% | -110.1*
O=C(O)CCCN1CCCCC1 | -5.7% | -5.8%[13.5 µM] | ·
CCN1CCCC1CNC(=O)C(=O)NC(C)c1ccccc1 (stereo unspecified) | · | 12.8% | ·
O=C(CSc1nc2ccccc2c(=O)n1Cc1ccco1)NCc1ccco1 | -21.0% | 25.1µM* | 83.8
Cc1c(N=Cc2ccncc2)c(=O)n(-c2ccccc2)n1C | -12.6% | ? | -9.3
Cc1cc(=O)[nH]n(CCO)c1=O | · | -7.9% | ·
CCOC(=O)OCC1OC(C#Cc2ccc(Br)cc2)C=CC1OC(=O)OCC (stereo unspecified) | · | -18.6%[13.5 µM] | ·
CC1(C)CC(=O)C2=C(C1)N=C1SCCC(=O)N1C2c1ccccc1 (stereo unspecified) | -14.4% | ? | ?
CCOc1cccc(OCCCCn2cnc3ccccc3c2=O)c1 | · | -5.3% | ·
O=C(c1cccc(F)c1)N1CCC2(CC1)CCN(c1ccc(-c3ccccc3)cc1)CC2 | 3.7% | -6.7% | ·
